The panel holds about 83,000 compounds, 20% with a hit somewhere; the sample as a whole holds those more often.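 The test compound was applied at a single concentration to cells in 96-well plates for 48 hours, and percent growth was recorded.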 A number with no mark means an inactive call. The source made the active and inactive calls. The calls were made as follows: active = growth percent below 10; inactive = the rest.

This test has as its system MDA-MB-468 breast. In words: NCI-60 one-dose screen, 48 h (100 = growth as untreated, 0 = no growth, -100 = all killed). The conditions noted are these: 10 µM unless noted.
`CCOC(=O)c1ccc(Nc2sc(C(=O)c3cccc([N+](=O)[O-])c3)c(N)c2C#N)cc1`: the growth was 4.24% (active).

For the compound `COc1cc(-c2cc(/C=C/C(=O)c3ccc(F)c(F)c3)[nH]n2)cc(OC)c1OC`, the growth was 33.8%. Then `O=c1[nH]c(-c2cn(-c3ccc(Cl)cc3)nn2)nc2ccccc12`, with 77.1%. As for `COc1ccccc1Cn1cc(C#N)c(N)c1C(=O)c1ccc(Br)cc1`, the growth is 72.2%. `O=C(Nc1cccc(-n2cc(-c3ccncc3)c(-c3ccc(Cl)c(O)c3)n2)c1)Nc1cccc(C(F)(F)F)c1`: the growth is 10.5%. Then `CCOC(=O)C(=O)Nc1ccc2c(ccn2C(=O)c2cccc(F)c2)c1`, with 89.5%. Then `NC(=O)c1ccc[n+](Cc2ccc(Cl)cc2Cl)c1`, with 101%; and `CCOC(=O)C(=Cc1ccc(-c2ccccc2)cc1)C(=O)OCC`, with 53%. Then `NC(=O)N/N=C/c1ccc(Br)o1`, with 109%; and `CNC1=C(Br)C(=O)c2c(C(=O)OC)c(C)nc(C)c2C1=O`, with 27.4%; and `O=C(O)c1ccc(NC(=O)c2ccc(Nc3ccnc(C(F)(F)F)c3)cc2)cc1`, with 99.8%.

In the case of `C[n+]1c2ccccc2c(Nc2ccc(N3CCCCC3)cc2)c2[nH]c3ccccc3c21`, the growth is -73.8% (active). For `CN(C)CCC(O)(Cc1ccccc1)c1ccccc1` (centres undefined) the value was 110%.

Take `C=CCN1CCCC1=O`: the growth was 96.5%. For `Clc1ccc2c(NCCNc3nc(N4CCOCC4)nc4ccccc34)ccnc2c1` the value was 25.1%; for `CCN(CC)CCOC(=O)c1ccc(N=Nc2ccc(O)c(OC)c2)cc1`, 94%; for `O=C(Nc1nc2c(s1)CCc1c-2c(Br)n(Cc2ccccc2)c1Br)c1ccccc1`, 72.8%. Consider `Cc1ccc(NC(=O)c2cc(-c3nc4ccccc4s3)c(=O)n(NS(=O)(=O)c3ccc(Cl)cc3)c2N)cc1`, for which the growth is 109%.

As for `Cc1c(Cl)cccc1NC(=S)NC(=O)c1ccccc1`, the growth was 33.9%.

For the compound `O=C1Nc2cc(-c3ccc(NC(=O)c4ccccc4)cc3)ccc2/C1=C/c1ccc[nH]1`, the growth was 2.14% (active).

With `O=C1/C(=C/c2ccc(F)cc2)COc2ccc(O)c(O)c21`, the growth was -2.42% (active). For `CC1(C)C2CCC(O)(C(=O)O)C1C2` (centres undefined) the value was 106%; for `CCn1c2ccccc2c2cc(NC(=O)Nc3ccc([N+](=O)[O-])cc3C)ccc21`, 7.62% (active). For `CCc1ccccc1C(=O)N(CC)CC` the value was 116%.

These data come from PubChem BioAssay (NCI).
